# Measured values reported in PubChem BioAssay (EPA / NIEHS).
# Values joined by “and” are separate entries in the source; they are usually repeats but may differ in a detail not shown here. Identical values can stand only once. Inconclusive results are not listed. Active and inactive are the calls of the source. How the source made its calls, unless noted: active means hit-call score of the fitted dose curve at least 0.9, where 1 is the maximum; inconclusive means response in the unintended direction; inactive means score below 0.9.
# Tested on: not listed separately
# Experiment: IUF_NPC2-5_viability_120hr: Viability Assessment at 120 hours in the Leibniz Research Institute for Environmental Medicine (IUF) Neural Progenitor Cell Migration and Differentiation Assay (NPC2-5) (AID 2284312; active means hit-call score of the fitted dose curve at least 0.9, where 1 is the maximum; inactive means score below 0.9)
# Details: not given
# Outline: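 Human fetal neural progenitor spheres (0.3 mm) plated on poly-D-lysine/laminin in N2 differentiation medium, exposed 120 h with half-medium refresh at day 3. Viability by alamar blue resazurin fluorescence; 7 concentrations, DMSO max 0.1%.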
SMILES,outcome,AC50
Cn1cc[nH]c1=S,inactive,
CCCC(CCC)C(=O)O,,1030 µM (active)
Nc1ccn([C@@H]2O[C@H](CO)[C@@H](O)[C@@H]2O)c(=O)n1,inactive,

# Tested on: not listed separately
# Experiment: VALA_MIGHUV2_WoundArea: VALA Sciences human Umbilical Vein Endothelial Cell Migration (MIGHUV) Assay, Area of Scratch Wound after Recovery (AID 2284316)
# Details: not given
# Outline: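 Wound-area endpoint read by fluorescence imaging of Hoechst-stained nuclei after a 24 h recovery period following scratch of HUVEC monolayers (9000 cells/well). Chemicals dosed within 30 min post-scratch, triplicate 6-point series, 0.1% DMSO vehicle; Cytochalasin D positive control.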
row,SMILES,outcome
1,CCCCCCCCCC,inactive
2,CCN(CC)C(=S)SSC(=S)N(CC)CC,inactive
3,Cn1cc[nH]c1=S,inactive

# Tested on: not listed separately
# Experiment: CCTE_Mundy_HCI_iCellGluta_NOG_NeuriteLength: CCTE's Neurite Outgrowth Assay in iCellGluta cells for Neurite Length, Mundy Lab (AID 2284318)
# Details: not given
# Outline: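 Automated high-content imaging of betaIII-tubulin (Alexa Fluor-488) and Hoechst-stained cells gave neurite length, normalized to the DMSO baseline.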
SMILES,outcome,AC50
OC(O)(C(F)C(O)(O)C(F)(F)F)C(F)(F)F,inactive,
C[C@]12C=CC(=O)C=C1CC[C@H]1[C@@H]3C[C@@H](O)[C@](O)(C(=O)CO)[C@@]3(C)C[C@H](O)[C@@]12F,,19.8 µM (active)
Cn1cc[nH]c1=S,inactive,
FC(F)(F)C(F)(F)C(F)(F)C(F)(F)C(F)(F)C(F)(F)I,inactive,
FC(F)=C(F)C(F)(F)C(F)(F)C(F)(F)C(F)(F)C(F)(F)C(F)(F)F,inactive,
Nc1ccn([C@@H]2O[C@H](CO)[C@@H](O)[C@@H]2O)c(=O)n1,,741 nM (active) and 1.09 µM (active)
c1ccc2cc3ccccc3cc2c1,inactive,
O=C(Cl)C(F)(F)C(F)(F)C(F)(F)C(=O)Cl,inactive,

# Tested on: not listed separately
# Experiment: CCTE_Deisenroth_5AR_NBTE_donor: CCTE's 5alpha-reductase NanoBRET Target Engagement Assay […], Deisenroth Lab (AID 2284319; active means hit-call score of the fitted dose curve at least 0.9, where 1 is the maximum; inactive means score below 0.9)
# Details: actives raise or lower the signal
# Outline: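 In this secondary endpoint, donor luminescence from SRD5A2-NanoLuc in transfected HEK293T flags artifacts. Test chemical (10 nM - 29.9 uM) is present five hours, tracer the last two; mock-tracer wells run plate-matched; data fitted bidirectionally against DMSO.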
SMILES,outcome,AC50
CCCCCCCC/C=C\CCCCCCCC(=O)OC[C@@H](O)[C@H]1OC[C@H](O)[C@H]1O,inactive,
CCCCCOC(C)=O,inactive,
CCN(CC)C(=S)SSC(=S)N(CC)CC,,50 µM (active)
O=S(=O)(O)c1ccc(N=Nc2c(O)ccc3cc(S(=O)(=O)O)ccc23)cc1,,36.5 µM (active)

# Tested on: not listed separately
# Experiment: CCTE_Deisenroth_5AR_NBTE_acceptor: CCTE's 5alpha-reductase NanoBRET Target Engagement Assay - Autofluorescence Screen, Deisenroth Lab (AID 2284321; active means hit-call score of the fitted dose curve at least 0.9, where 1 is the maximum; inactive means score below 0.9;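 further: compound fluorescence in the acceptor channel under 460 nm excitation flags autofluorescence artifacts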)
# Details: actives raise or lower the signal
# Outline: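 Autofluorescence counter-screen: chemicals at an assumed nominal 100 uM in DMSO were scanned in three independent runs with 460 nm excitation. Gain or loss of acceptor signal was fitted bidirectionally against DMSO.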
SMILES,outcome,AC50
CCCCCCCC/C=C\CCCCCCCC(=O)OC[C@@H](O)[C@H]1OC[C@H](O)[C@H]1O,inactive,
CCCCCOC(C)=O,inactive,
CCN(CC)C(=S)SSC(=S)N(CC)CC,,39.6 µM (active)
O=S(=O)(O)c1ccc(N=Nc2c(O)ccc3cc(S(=O)(=O)O)ccc23)cc1,inactive,

# Tested on: SRD5A2 (gene 6716)
# Experiment: CCTE_Deisenroth_5AR_NBTE_ratio: CCTE's 5alpha-reductase NanoBRET Target Engagement Assay - Ratio, Deisenroth Lab (AID 2284322; active means hit-call score of the fitted dose curve at least 0.9, where 1 is the maximum; inactive means score below 0.9)
# Details: actives raise or lower the signal
# Outline: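 SRD5A2-NanoLuc HEK293T; cmpd 10 nM-29.9 uM, 3 h preinc + testosterone tracer 2 h; NanoBRET ratio 650/460; bidirectional fit vs DMSO.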
SMILES,outcome,AC50
CCCCCCCC/C=C\CCCCCCCC(=O)OC[C@@H](O)[C@H]1OC[C@H](O)[C@H]1O,inactive,
CCCCCOC(C)=O,inactive,
CCN(CC)C(=S)SSC(=S)N(CC)CC,,50 µM (active)
O=S(=O)(O)c1ccc(N=Nc2c(O)ccc3cc(S(=O)(=O)O)ccc23)cc1,,61.8 µM (active)

# Tested on: not listed separately
# Experiment: TAMU_PeakParms_SingleDonor1434_Asystole: Texas A&M University (TAMU) 1.5-hr Human Induced Pluripotent Stem Cell (iPSC)-derived Cardiomyocytes Calcium (Ca+2) Flux Assay for Cardiotoxicity: Asystole (quiescence of beating) (AID 2284328)
# Details: not given
# Outline: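 Donor 1434 iPSC-cardiomyocytes exposed 90 min at 37C, 5% CO2, to 0.2, 1, 10 and 100 uM in 0.5% DMSO. Ca2+ dye fluorescence gave average peak frequency; POD is EC95, a 95% beat-rate drop versus controls.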
row,SMILES,outcome
1,CCN(CC)C(=S)SSC(=S)N(CC)CC,inactive
2,CCCC(CCC)C(=O)O,inactive
3,OC[C@H]1O[C@@](CO)(O[C@H]2O[C@H](CO)[C@@H](O)[C@H](O)[C@H]2O)[C@@H](O)[C@@H]1O,inactive
4,c1ccc2cc3ccccc3cc2c1,inactive
5,COc1cc2c(c(OC)c1OC)-c1ccc(OC)c(=O)cc1[C@@H](NC(C)=O)CC2,inactive

# Tested on: Brachyury (BRA) Protein Expression, Deisenroth Lab, TBXT (gene 6862)
# Experiment: CCTE_Deisenroth_DEVTOX-GLR_legacy_Bra: (Legacy) CCTE's DevTox GLR-Endo Assay Evaluation of Brachyury (BRA) Protein Expression, Deisenroth Lab (AID 2284329; active means hit-call score of the fitted dose curve at least 0.9, where 1 is the maximum; inactive means score below 0.9)
# Details: not given
# Outline: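 Readout: percent Bra+ cells by high-content fluorescence imaging, Bra+ meaning mean intensity 5x BMAD over pluripotent control median. RUES2-GLR cells dosed twice over 48 h differentiation; DMSO-control median subtracted before concentration-response fitting.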
SMILES,outcome,AC50
NNC(=O)c1ccncc1,inactive,
CCCC(CCC)C(=O)O,inactive,
Nc1ccn([C@@H]2O[C@H](CO)[C@@H](O)[C@@H]2O)c(=O)n1,,0.152 µM (active)

# Tested on: not listed separately
# Experiment: CCTE_Deisenroth_DEVTOX-GLR_legacy_CellCount: (Legacy) Viability Assessment in CCTE's DevTox GLR-Endo Assay, Deisenroth Lab (AID 2284331; active means hit-call score of the fitted dose curve at least 0.9, where 1 is the maximum; inactive means score below 0.9)
# Details: actives raise or lower the signal
# Outline: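 Seed RUES2-GLR 24 h; differentiate 48 h, dosing at 0 and 24 h; fix, stain nuclei; image 5 fields/well; count nuclei. Conc. 1 nM - 200 uM, single technical replicate, n=4 experiments; bidirectional fit vs 0.2% DMSO.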
SMILES,outcome,AC50
NNC(=O)c1ccncc1,inactive,
CCCC(CCC)C(=O)O,inactive,
NC(=O)N1c2ccccc2C=Cc2ccccc21,,67 µM (active)
Nc1ccn([C@@H]2O[C@H](CO)[C@@H](O)[C@@H]2O)c(=O)n1,,0.259 µM (active)

# Tested on: not listed separately
# Experiment: VALA_TUBIPS_Antagonist_CellCount: Viability Assessment in the VALA Sciences human iPS-derived Endothelial Tubule Formation (TUBIPS) Antagonism Assay (AID 2284335)
# Details: not given
row,SMILES,outcome
1,CCCCCCCCCC,inactive
2,CCN(CC)C(=S)SSC(=S)N(CC)CC,inactive
3,OCCNCCO,inactive
4,Cn1cc[nH]c1=S,inactive
5,CCCC(CCC)C(=O)O,inactive

# Tested on: not listed separately
# Experiment: VALA_MIGHUV1_ScratchOnly_WoundArea: VALA Sciences human Umbilical Vein Endothelial Cell Migration (MIGHUV) Assay, Area of Scratch Wound Inhibited Recovery (AID 2284336)
# Details: not given
# Outline: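 Wound area remaining after 24 h recovery imaged by Hoechst nuclear fluorescence in scratched HUVEC cultures, chemicals added within 30 min of scratching across a 6-point series. Gain of signal fitted against 0.1% DMSO; cytochalasin D positive control.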
row,SMILES,outcome
1,CCCCCCCCCC,inactive
2,CCN(CC)C(=S)SSC(=S)N(CC)CC,inactive
3,OCCNCCO,inactive
4,Cn1cc[nH]c1=S,inactive

# Tested on: not listed separately
# Experiment: VALA_TUBHUV_Agonist_TubuleLength: VALA Sciences human Umbilical Vein Endothelial Tubule Formation (TUBHUV) Agonism Assay (AID 2284337)
# Details: not given
# Outline: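 Tubule length quantified by CD31 immunofluorescence imaging after fixation. HUVEC-HDF co-cultures (1:3) pre-grown 3 days with 10 ng/ml VEGF, then dosed 3 days in VEGF medium; 0.1 % DMSO vehicle baseline.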
row,SMILES,outcome
1,CCN(CC)C(=S)SSC(=S)N(CC)CC,inactive
2,OCCNCCO,inactive
3,Cn1cc[nH]c1=S,inactive
